High-throughput results (PubChem BioAssay)
Only some compounds are listed: those with a hit (about 11% of all), similar ones and a draw of the others.
L3MBTL1 block = blocks human L3MBTL1; Q9Y468; AlphaScreen L3MBTL1–H3K9me1 peptide binding; Potency, µM (highest dose often 57.1 µM), inactives show at the top dose activity, negative = inhibition, most hits filed as inhibitors; 230,000 compounds, 0.66% hits; AID 485360; note: % is set by controls: 0 for no effect and ±100 for the full control effect; nearly all actives have a fitted effect of over 60% in size
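AlphaScreen proximity signal between nickel-chelate acceptor and streptavidin donor beads (final 10 ug/mL) reports binding of 50 nM L3MBTL1 to 75 nM biotin-H3 K9me1 peptide; complex incubated with compounds 30 min at room temperature; cefsulodin titration as control.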
G9a block = blocks human histone lysine methyltransferase G9a. AID 504332. G9a H3K9 monomethylation, AlphaScreen, 2 h. Potency, µM (doses to about 102 µM), for inactives: at the highest dose activity, negative = inhibition, hits mostly inhibitors. Q96KQ7. 350,000 compounds, 8.8% hits; note: % is set by controls: 0 for no effect and ±100 for the full control effect; nearly all actives have a fitted effect of over 75% in size
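AlphaScreen detection with an anti-monomethyl H3K9 antibody quantified product after a 2 h room-temperature reaction containing 500 nM biotinylated H3K9 peptide, 20 µM SAM and 20 nM enzyme, which had been preincubated 15 min with compound.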
JMJD2A Tudor = blocks the human JMJD2A Tudor domain; 390,000 compounds, 4.4% hits; Potency, µM (titrated, usually from 114 µM), inactives show top-dose activity change, negative = inhibition, actives largely listed as inhibitors; AID 504339; AlphaScreen JMJD2A-Tudor / H3K4me3 peptide binding; O75164; note: % is set by controls: 0 for no effect and ±100 for the full control effect; nearly all actives have a fitted effect of over 50% in size
BAZ2B block = BAZ2B (human) inhibition; AlphaScreen BAZ2B-H3K14Ac peptide displacement; 360,000 compounds, 4.4% hits; AID 504333; Potency, µM (doses to about 114 µM), for inactives: at the top dose activity change, negative = inhibition, usual class: inhibitors; Q9UIF8; note: % is set by controls: 0 for no effect and ±100 for the full control effect; nearly all actives have a fitted effect of over 60% in size
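AlphaScreen displacement: compounds (up to 110uM) incubated 30 min at room temperature with a preformed 50 nM BAZ2B/50 nM biotinylated H3K14Ac peptide complex in PBS pH 7.4 with Tween-20. Donor and acceptor beads at 10 ug/mL final added, 20 min light-protected before reading.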
HP1b chromo inh = blocks HP1-beta chromodomain binding to methylated histone tails. AlphaScreen HP1-beta / biotin-H3K9me3 peptide binding. P83916. Potency, µM (top dose mostly 114 µM), inactives show at the highest dose activity change, negative = inhibition, actives largely listed as inhibitors. 390,000 compounds, 0.56% hits; note: nearly all actives have a fitted effect of over 70% in size
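AlphaScreen: HP1-beta (50 nM) preformed 30 min with biotin-H3(1-18)K9me3 peptide (50 nM) in PBS pH 7.4, 0.01% Tween-20. Compound added for 30 min at RT, then streptavidin donor/nickel chelate acceptor beads (10 ug/mL) for 30 min.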
* hit, by the source's call; ? = inconclusive; / = no result given; [ ] = another dose, or the depositor's remark. Calls come from the whole dose curve; as a rule, active = well fitted inhibition curve with a large enough effect; inconclusive = small, poorly fitted or top-dose-only effect; inactive = no such curve, though single readings can be large or run the other way. Potency is the fitted concentration of half-maximal effect.

SMILES	L3MBTL1 block	G9a block	JMJD2A Tudor	BAZ2B block	HP1b chromo inh
COc1ccc(CNc2ccnc(-c3ccccc3Cl)n2)c(OC)c1	/	5%[0.501 µM]	/	/	/
COc1ccc2c(c1)c1c(c(=O)n(-c3ccccc3C)c(=O)n1CC(=O)NCc1ccc(C)cc1)n2C	/	-17%[59 µM]	-11%	-15%	33%
Cc1ccc(C(=O)OCC2OC3OC(C)(C)OC3C2O)cc1 (stereo unspecified)	3%	16%	5%	12%	36%
Clc1ccc(C2CC(c3ccccc3)Nc3ncnn32)cc1 (stereo unspecified)	-3%	-3%[59 µM]	-13%	4%	25%
Cc1cc(C)cc(NC(=O)c2sc3nc(-c4ccccc4)cn3c2C)c1	/	5%[59 µM]	-18%	-14%	22%[57 µM]
O=c1c2sc3ccccc3c2n(Cc2cccc(Cl)c2)c(=O)n1Cc1ccc(F)cc1	/	-9%[59 µM]	4%	2%	41%
CCOC(=O)C1=C(N)Oc2cc(O)ccc2C1c1cccc([N+](=O)[O-])c1 (stereo unspecified)	-15%	/	?	40µM*	-17%
COc1ccc(NC(=O)C(NS(=O)(=O)c2cccc3nsnc23)c2ccccc2)cc1 (stereo unspecified)	/	-25%[59 µM]	-28%	/	13%
Cc1c(Cl)c(-c2n[nH]c(=S)n2-c2ccc(F)cc2)nn1C	-3%	?	45µM*	-5%	27%
O=c1cc(CN2CCN(c3ccc(O)cc3)CC2)nc2scc(-c3ccccc3)n12	-8%	10µM*	-35%	-30%	?
c1ccc(-c2nc(NCCCn3ccnc3)c3oc4ccccc4c3n2)cc1	-9%	18µM*	?	45µM*	-20%
CCOc1ccc(N=C2C(=O)Nc3ccc(C)c(Br)c32)cc1	/	?	?	35µM*	?
c1cc[n+](CCCC[n+]2ccccc2)cc1	-4%	/	-8%	8%	25%
CCn1c(SCC(=O)Nc2cc(OC)ccc2OC)nc2c(c1=O)SCC2	/	-28%	?	79µM*	-19%
Cc1ccc(C)c(N2CCN(C(=O)c3ccc4[nH]c(C)c(C)c4c3)CC2)c1	/	-8%[59 µM]	79µM*	-13%	-17%
O=C(CN1CCN(Cc2ccccc2)CC1)c1ccccc1	/	79µM*	-16%	-34%	34%
CC(C)(C)c1cc(C(=O)CCN2CCOCC2)cc(C(C)(C)C)c1O	/	50µM*	-9%	2%	23%
COc1ccc(-c2cc(C(F)F)n3ncc(C(=O)N4CCc5ccccc54)c3n2)cc1	-14%	/	20µM*	?	?
Cc1nc(N2C(=O)c3oc4ccccc4c(=O)c3C2c2ccccc2F)sc1C (stereo unspecified)	/	15%[59 µM]	-4%	11%[57.1 µM]	50%
Cc1ccc2c(c1)-c1onc(C(=O)N3CCN(c4ccc(Cl)cc4)CC3)c1CO2	/	-4%[59 µM]	-2%	-2%	61%
CCN(c1ccccc1)S(=O)(=O)c1nnc(NC(=O)COc2ccccc2F)s1	/	?	?	?	-22%
CCOc1ccccc1CNC(=O)c1cc(-c2ccc(OC)cc2)nc2ccc(C(C)C)cc12	/	-1%[59 µM]	-20%	4%	-4%
COc1ccc(SCC(CC(C)C)N2CCN(CCc3ccccc3)CCC2=O)cc1 (stereo unspecified)	/	/	?	/	28%
Cn1c(SCC(=O)Nc2ccc3c(c2)OCCO3)nnc1C(F)(F)F	8%	?	4%	8%	43%
CO/N=C\Cc1oc(=O)c(NC(=O)c2ccccc2)cc1C(=O)OC	/	32µM*	-10%[11.4 µM]	-6%	-5%
SMILES	L3MBTL1 block	G9a block	JMJD2A Tudor	BAZ2B block	HP1b chromo inh
COc1ccc(C(=O)/C=C/C(=O)N(CC(=O)NC2CCCCC2)Cc2cccs2)c(O)c1	-11%	16µM*	-13%	-25%	14%
C#CCOCCOCCOCCNc1nc(N2CCN(C(=O)C([C@@H](C)O)n3cc([C@@H](N)CCCCN)nn3)CC2)nc(N2CCN(C(=O)[C@H](CC(N)=O)n3cc(C(N)[C@@H](C)CC)nn3)CC2)n1 (stereo partly specified)	-2%	/	?	/	32%
COc1ccccc1CN1CCN(C2CCN(C(=O)NC(C)C)CC2)C(=O)C1=O	/	-7%[12.7 µM]	9%	-7%	24%
Cc1cc(C)cc(NC(=O)CCc2nc3sc4c(c3c(=O)[nH]2)CCCC4)c1	?	-3%[59 µM]	-27%	-38%	18%
Cc1nn(C)c2c1c(C(F)(F)F)cc(=O)n2C(C)C(=O)N1CCN(c2ccccc2)CC1 (stereo unspecified)	/	-9%[59 µM]	-29%	-12%	54%
Cc1ccccc1N/N=C/c1ccc(C#N)cc1	-8%	10µM*	-32%	?	12%
COc1ccc2c(CC(=O)Nc3ccc(OC)c(S(=O)(=O)N4CCOCC4)c3)coc2c1	-3%	0%[59 µM]	-23%	-31%	2%
Cn1c(CNS(=O)(=O)c2ccc(Br)cc2)n[nH]c1=S	7%	22µM*	7.9µM*	5%	12%
O=C(NCc1ccc2c(c1)OCO2)c1cc2c(s1)CSC2	-6%	35µM*	-28%	-34%	-2%
O=C(CNC(=O)c1ccc(Br)o1)Nc1ccc(F)c(S(=O)(=O)N2CCOCC2)c1	3%	45µM*	-24%	-2%	9%
CCN(CCCNC(=O)c1cc2cc3cc(C)ccc3nc2s1)c1cccc(C)c1	/	-44%[59 µM]	?	-30%	-4%[57 µM]
Nc1cccc2[nH]c(C(F)(F)F)nc12	?	28µM*	?	56µM*	?
CC(C)OC(=O)CN1CCN(S(=O)(=O)c2cc(Cl)ccc2Cl)CC1	/	-26%[12.7 µM]	-19%	14%	14%
N#CC1=C(N)Oc2c(oc(CO)cc2=O)C1c1ccsc1 (stereo unspecified)	/	32µM*	-16%[57.1 µM]	50µM*	14%
CCOc1ccc(N=C2Sc3nc4ccc(C)cc4cc3CN2CCOC)cc1	/	?	-18%	?	12%
Cc1cc(C)c(NC(=O)c2sc3nc(C)cc(C)c3c2NC(=O)c2ccccc2)c(C)c1	/	-5%[59 µM]	-10%	-4%	14%
Cn1c(N)c(C(=O)COC(=O)C2(c3ccc(Cl)cc3)CCCC2)c(=O)n(C)c1=O	/	-2%[12.7 µM]	3.2µM*	-6%	-6%
O=C(Nc1ccc(S(=O)(=O)N2CCOCC2)cc1)c1ccc(S(=O)(=O)N2CCOCC2)cc1	/	?	-5%	9%	27%
CN1c2ccccc2C(=O)NC1c1ccc(Cl)cc1 (stereo unspecified)	5%	45µM*	-6%	-6%	24%
CC(C)C(=O)N(c1ccc2oc(=O)sc2c1)S(=O)(=O)c1ccccc1	/	3.2µM*	?	-32%	19%
COc1ccc(-c2sc(Nc3ccccc3)n[n+]2-c2ccc(F)cc2)cc1Br	-3%	?	?	-12%	7%
COc1ccccc1C1C(C(=O)c2sc(C)nc2C)=C(O)C(=O)N1CCN1CCOCC1 (stereo unspecified)	-7%	40µM*	-12%	-35%	35%
CCCCNc1nnc(SCC(=O)c2c[nH]c3ccccc23)s1	-4%	28µM*	-10%	-5%	33%
Cn1c(=S)ccc2ccccc21	-14%	10µM*	-14%	-22%	?
O=[N+]([O-])c1cccc(/C([O-])=C(/C(=S)Nc2ccccc2)[n+]2ccccc2)c1	4%	10µM*	?	-23%	-19%
